Results reported in PubChem BioAssay (EPA / NIEHS).
Results filed as inconclusive are left out. The source made the active and inactive calls. How the source made its calls, unless noted: active means hit-call score of the fitted dose curve at least 0.9, where 1 is the maximum; inconclusive means response in the unintended direction; inactive means score below 0.9.

Key:
[1] = Tanguay_ZF_120hpf_MORT_legacy: (Legacy) Oregon State University Tanguay Lab 120 Hour Post-fertilization zebrafish Assay for Mortality (AID 2283633)
Summary of the method: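 Brightfield scoring of embryo death (binary) at 24 and 120 hpf; static exposure 6–120 hpf, 28C, sealed and foil-covered. Pronase-dechorionated 5D wild-type larvae, single embryo per well. DMSO 0.64% v/v; trimethyltin chloride 5uM positive control.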

[2] = Tanguay_ZF_120hpf_YSE_legacy: (Legacy) Oregon State University Tanguay Lab 120 Hour Post-fertilization zebrafish Assay for Yolk Sac Edema (AID 2283634);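 on AC50: actives raise the incidence of yolk sac edema above the DMSO baseline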
Summary of the method: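 Binary brightfield scoring of yolk sac edema at 120 hpf; DMSO baseline, gain-of-signal fitting. Dechorionated 5D larvae, one per well, static exposure 6–120 hpf, 28C, 0.64% DMSO. Dead embryos not scored.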

[3] = Tanguay_ZF_120hpf_AXIS_legacy: (Legacy) Oregon State University Tanguay Lab 120 Hour Post-fertilization zebrafish Assay for Body Axis Malformation (AID 2283635);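 on AC50: potency for an increased fraction of larvae scored with body axis malformation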
Summary of the method: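 Embryos: 5D wild-type, pronase-dechorionated 4 hpf; static exposure 6–120 hpf, 28C, sealed, dark, 1 embryo/well, 0.64% DMSO. 120 hpf axis malformation scored present/absent; dead embryos excluded. Analysed as gain of signal vs DMSO.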

[4] = Tanguay_ZF_120hpf_EYE_legacy: (Legacy) Oregon State University Tanguay Lab 120 Hour Post-fertilization zebrafish Assay for Eye Malformation (AID 2283636);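 further: binary presence or absence of eye malformation scored by brightfield in 120 hpf larvae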
Summary of the method: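 Static waterborne exposure of dechorionated zebrafish embryos (strain Tropical 5D), 6 to 120 hpf, sealed plates at 28C, 0.64% DMSO vehicle. Eye malformation is scored as a binary endpoint, with gain of signal analysed relative to DMSO.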

[5] = Tanguay_ZF_120hpf_SNOU_legacy: (Legacy) Oregon State University Tanguay Lab 120 Hour Post-fertilization zebrafish Assay for Snout Malformation (AID 2283637)
Summary of the method: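 Dechorionated zebrafish, individually housed from 6 hpf in covered, sealed wells at 28C with 0.64% DMSO vehicle, were examined at 120 hpf for snout malformation. Responses were binary and analysed positive-direction relative to DMSO.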

[6] = Tanguay_ZF_120hpf_JAW_legacy: (Legacy) Oregon State University Tanguay Lab 120 Hour Post-fertilization zebrafish Assay for Jaw Malformation (AID 2283638);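 on AC50: active means more embryos with jaw malformation than DMSO controls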
Summary of the method: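 Binary jaw-malformation calls at 120 hpf by brightfield imaging; DMSO (0.64% v/v) = baseline. Embryos: 5D wild-type, pronase-dechorionated, one per well from 6 hpf, static exposure, 28C, sealed, dark.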

[7] = Tanguay_ZF_120hpf_OTIC_legacy: (Legacy) Oregon State University Tanguay Lab 120 Hour Post-fertilization zebrafish Assay for Otic Vesicle Malformation (AID 2283639)
Summary of the method: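 Statically exposed wild-type 5D zebrafish embryos, kept sealed and dark at 28C through 120 hours post fertilization, were examined by brightfield microscopy for otic vesicle defects. Responses were recorded as present or absent and analysed relative to DMSO.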

[8] = Tanguay_ZF_120hpf_PE_legacy: (Legacy) Oregon State University Tanguay Lab 120 Hour Post-fertilization zebrafish Assay for Pericardial Edema (AID 2283640);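 on AC50: potency for increased incidence of pericardial edema versus DMSO baseline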
Summary of the method: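 Static waterborne exposure, 5D wild-type embryos, 28C, to 120 hpf; final DMSO 0.64% (vol/vol). Binary PE call at 120 hpf by brightfield; fitted upward vs DMSO baseline. 5uM trimethyltin chloride as positive control.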

[9] = Tanguay_ZF_120hpf_BRAI_legacy: (Legacy) Oregon State University Tanguay Lab 120 Hour Post-fertilization zebrafish Assay for Brain Malformation (AID 2283641)
Summary of the method: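 Read-out: binary brain morphology call at 120 hpf (brightfield), fitted in gain-of-signal direction vs DMSO. Wild-type Tropical 5D embryos, static exposure, 28C, 0.64% DMSO final; 5uM trimethyltin chloride as positive control.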

[10] = Tanguay_ZF_120hpf_SOMI_legacy: (Legacy) Oregon State University Tanguay Lab 120 Hour Post-fertilization zebrafish Assay for Somite Malformation (AID 2283647)
Summary of the method: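 Binary brightfield scoring of somite defects at 120 hpf in 5D wild-type larvae; one dechorionated embryo per well, static exposure from 6 hpf, 28C, sealed and dark. Final DMSO 0.64%; trimethyltin chloride 5uM positive control.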

[11] = Tanguay_ZF_120hpf_CFIN_legacy: (Legacy) Oregon State University Tanguay Lab 120 Hour Post-fertilization zebrafish Assay for Caudal Fin Malformation (AID 2283649)
Summary of the method: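 Dechorionated 5D wild-type zebrafish, static exposure 6–120 hpf, 28C, sealed and dark, 0.64% v/v DMSO final. Binary fin-malformation call at 120 hpf, brightfield; gain of signal vs DMSO baseline.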

[12] = Tanguay_ZF_120hpf_PIG_legacy: (Legacy) Oregon State University Tanguay Lab 120 Hour Post-fertilization zebrafish Assay for Pigmentation Malformation (AID 2283650)
Summary of the method: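 Endpoint is incidence of abnormal pigmentation at 120 hpf in dechorionated 5D zebrafish exposed singly from 6 hpf at 28C, DMSO vehicle at 0.64%. Embryos dying by 24 or 120 hpf are excluded from scoring.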

[13] = Tanguay_ZF_120hpf_SWIM_legacy: (Legacy) Oregon State University Tanguay Lab 120 Hour Post-fertilization zebrafish Assay for Swim Bladder Malformation (AID 2283654);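 further: swim bladder malformation in each larva scored yes or no under brightfield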
Summary of the method: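 Static waterborne exposure of single dechorionated Tropical 5D zebrafish embryos, 6–120 hpf, 28C, 0.64% DMSO final. Read-out: swim bladder malformation, present/absent, relative to DMSO negative control; trimethyltin chloride 5uM served as positive control.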

[14] = Tanguay_ZF_120hpf_TRUN_legacy: (Legacy) Oregon State University Tanguay Lab 120 Hour Post-fertilization zebrafish Assay for Truncated Body (AID 2283655)
Summary of the method: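 Whole-embryo zebrafish screen: dechorionated 5D embryos, static exposure 6–120 hpf, 28C, sealed foil-covered plates, 0.64% DMSO. Binary truncation call; gain of signal versus DMSO baseline.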

[15] = system: Thyroperoxidase (TPO), gene 54314; assay: CCTE_Simmons_AUR_rTPO: CCTE's Amplex UltraRed Assay for Thyroperoxidase (TPO) Inhibition, Simmons Lab (AID 2283662);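 on AC50: potency for loss of signal meaning inhibition of peroxidase activity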
Summary of the method: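 Rat thyroid microsomes (5 ug protein) with 25 uM Amplex UltraRed and 300 uM H2O2 in 200 mM phosphate buffer, 30 min at 37C in dark; fluorescence 544/590 nm. Eight concentrations, 5 nM–87.5 uM final, 0.5% DMSO, triplicate biological replicates.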

[16] = Tanguay_ZF_120hpf_CIRC_legacy: (Legacy) Oregon State University Tanguay Lab 120 Hour Post-fertilization zebrafish Assay for Circulatory Malformation (AID 2283651)
Summary of the method: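 Embryos are dechorionated at 4 hpf, plated one per well at 6 hpf, then held under static exposure at 28C until 120 hpf. Malformations are recorded as binary calls; mortality excludes other endpoints.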

[17] = read-out: kallikrein-3 (KLK3), KLK3 (gene 354); assay: LTEA_HepaRG_KLK3: Life Technologies and Expression Analysis (LTEA) Assay for kallikrein-3 (KLK3) using HepaRG (AID 2283652; active means hit-call score of the fitted dose curve at least 0.9, where 1 is the maximum; inactive means score below 0.9); settings: mRNA level, 48 h; actives raise or lower the signal
Summary of the method: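 KLK3 transcript levels were measured by TaqMan qRT-PCR with normalisation to three housekeeping genes. HepaRG cultures received chemicals for 48 h at up to 100 uM (half-log, 8 points, 0.5% DMSO vehicle), fitted in both directions against DMSO.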

[18] = read-out: solute carrier (SLC22A6), SLC22A6 (gene 9356); assay: LTEA_HepaRG_SLC22A6: Life Technologies and Expression Analysis (LTEA) Assay for solute carrier (SLC22A6) using HepaRG (AID 2283653; active means hit-call score of the fitted dose curve at least 0.9, where 1 is the maximum; inactive means score below 0.9); settings: mRNA level, 48 h; actives raise or lower the signal
Summary of the method: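 HepaRG, human liver line; 48 h chemical exposure; 8-pt half-log series from 100 uM in 0.5% DMSO, duplicate wells. Readout: TaqMan qRT-PCR of SLC22A6 mRNA, housekeeping-normalised; bidirectional curve fit vs DMSO baseline.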

[19] = read-out: solute carrier (SLC10A1), SLC10A1 (gene 6554); assay: LTEA_HepaRG_SLC10A1: Life Technologies and Expression Analysis (LTEA) Assay for solute carrier (SLC10A1) using HepaRG (AID 2283657; active means hit-call score of the fitted dose curve at least 0.9, where 1 is the maximum; inactive means score below 0.9); settings: mRNA level, 48 h; actives raise or lower the signal
Summary of the method: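 Cryopreserved HepaRG cells are thawed, plated and cultured 48 h; medium is then switched to serum-free induction medium and chemicals added (8 points, max 100 uM, 0.5% DMSO). After 48 h, RNA is isolated and SLC10A1 quantified by qRT-PCR.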

[20] = read-out: matrix metalloproteinase-1 (MMP1), MMP1 (gene 4312); assay: LTEA_HepaRG_MMP1: Life Technologies and Expression Analysis (LTEA) Assay for matrix metalloproteinase-1 (MMP1) using HepaRG (AID 2283658; active means hit-call score of the fitted dose curve at least 0.9, where 1 is the maximum; inactive means score below 0.9); settings: mRNA level, 48 h; actives raise or lower the signal
Summary of the method: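 MMP1 transcript read by TaqMan qRT-PCR (Fluidigm array) after 48 h chemical exposure of HepaRG cells in serum-free induction medium. Eight-point half-log series, top 100 uM, 0.5% DMSO vehicle. Bidirectional curve fit against DMSO baseline.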

Measured: AC50

CCC(C)c1ccccc1O (stereo unspecified)
inactive: [1] | [2] | [3] | [4] | [5] | [6] | [7] | [8] | [9] | [10] | [11] | [12] | [13] | [14]

Cc1cc(C(C)(C)C)c(O)c(C(C)(C)C)c1
active: [15] 2.84 µM

CS(=O)(=O)c1ccc([C@@H](CC2CCCC2)C(=O)Nc2cnccn2)cc1Cl
inactive: [1] | [2] | [3] | [4] | [5] | [6] | [7] | [8] | [11] | [12] | [16] | [14]

CCCCc1oc2ccccc2c1C(=O)c1cc(I)c(OCCN(CC)CC)c(I)c1
inactive: [1] | [2] | [3] | [4] | [5] | [6] | [8] | [10] | [11] | [12] | [14]

C[C@]12CC[C@@H]3c4ccc(O)cc4CC[C@H]3[C@@H]1C[C@@H](O)[C@@H]2O
active: [15] 11.9 µM

O=C1NS(=O)(=O)c2ccccc21
inactive: [1] | [2] | [3] | [4] | [5] | [6] | [7] | [8] | [10] | [11] | [12] | [16] | [13] | [14]

CC(=O)Nc1ccc(O)cc1
inactive: [1] | [2] | [3] | [4] | [5] | [6] | [7] | [8] | [9] | [10] | [11] | [12] | [16] | [13] | [14]

Cc1[nH]nc2c1N=C(c1ccccc1Cl)c1cc([N+](=O)[O-])ccc1N2
inactive: [1] | [2] | [3] | [5] | [6] | [7] | [8] | [9] | [10] | [11] | [12] | [16] | [13] | [14]
active: [15] 2.9 µM

NC(=NCCCCCCN=C(N)/N=C(\N)Nc1ccc(Cl)cc1)/N=C(\N)Nc1ccc(Cl)cc1
inactive: [15]

CCCCCCCCCCCC
active: [15] 43.8 µM

CN(Cc1cnc2nc(N)nc(N)c2n1)c1ccc(C(=O)N[C@@H](CCC(=O)O)C(=O)O)cc1
active: [15] 9.76 µM
inactive: [1] | [2] | [3] | [4] | [5] | [6] | [8] | [9] | [10] | [11] | [12] | [16] | [13] | [14]

CCCCCCCCCCCCOC(=O)c1cc(O)c(O)c(O)c1
active: [15] 1.05 µM

Cc1cc(Cc2cc(C)cc(C(C)(C)C)c2O)c(O)c(C(C)(C)C)c1
active: [15] 1.04 µM

CCCCCCCCCCCCOS(=O)(=O)O
inactive: [1] | [2] | [3] | [4] | [5] | [6] | [7] | [8] | [9] | [10] | [11] | [12] | [16] | [13] | [14]

OCC(CO)(CBr)CBr
inactive: [1] | [2] | [3] | [4] | [5] | [6] | [7] | [8] | [9] | [10] | [11] | [12] | [16] | [13] | [14]

CCc1cccc(CC)c1N(COC)C(=O)CS(=O)(=O)O
inactive: [15]

CCCCC(CC)C(=O)O (stereo unspecified)
inactive: [1] | [2] | [3] | [5] | [6] | [7] | [8] | [9] | [12]

O=C(c1ccccc1)c1ccccc1
inactive: [1] | [2] | [3] | [4] | [5] | [6] | [7] | [8] | [10] | [11] | [12] | [16] | [13] | [14]

CN(C)CCOC(c1ccccc1)c1ccccc1
inactive: [1] | [4] | [5] | [7] | [10] | [12] | [13]
active: [2] 15.4 µM | [3] 22.3 µM | [6] 14.6 µM | [8] 26.7 µM | [11] 14.1 µM | [14] 24.8 µM

N=C(N)c1ccc(OCCCCCOc2ccc(C(=N)N)cc2)cc1
inactive: [1] | [2] | [3] | [4] | [5] | [6] | [7] | [8] | [9] | [12] | [16] | [13] | [14]

CCCCCCc1ccc(N)cc1
active: [15] 0.0476 µM

CCCCC=O
active: [2] 45.3 µM | [4] 38.4 µM | [5] 44.9 µM | [6] 38.8 µM | [8] 42.9 µM | [9] 54.8 µM
inactive: [1] | [3] | [10] | [16] | [17] | [18] | [13] | [14] | [19] | [20]

COc1cc([N+](=O)[O-])ccc1N
inactive: [15]

O=C(CCCN1CCC(O)(c2ccc(Cl)cc2)CC1)c1ccc(F)cc1
active: [2] 13.1 µM | [3] 5.66 µM | [4] 4.96 µM | [5] 2.46 µM | [6] 5.66 µM | [8] 3.98 µM | [9] 4.16 µM
inactive: [1] | [7] | [10] | [11] | [12] | [16] | [13] | [14]

CCCCCCCCCCCCCCC
inactive: [1] | [2] | [3] | [4] | [5] | [6] | [7] | [8] | [9] | [10] | [11] | [16] | [13] | [14]

O=C1OC2(c3ccccc31)c1cc(I)c(O)c(I)c1Oc1c2cc(I)c(O)c1I
active: [15] 16 µM

Cc1cc(C(=C2C=CC(=Nc3ccc(S(=O)(=O)O)cc3)C=C2)c2ccc(Nc3ccc(S(=O)(=O)O)cc3)cc2)cc(S(=O)(=O)O)c1N
active: [15] 29.4 µM
